# Bioassay records from PubChem.
# Rows were chosen to be rich in hits. Some 7.1% of all compounds tested hit in one or more screens of this group.
# LASV entry inh: Lassa virus entry inhibition; Lassa virus pseudotyped entry inhibition, cell-based qHTS; Potency, µM (titrated, usually from 49.2 µM), for inactives: top-dose activity change, negative = inhibition, most hits filed as inhibitors; hit rate 4.1% among 18,000; AID 720533
# Marburg entry: blocks Marburg virus binding or cell entry; Marburg virus pseudotype entry/binding inhibition, cell-based; Potency, µM (series often up to 49.2 µM), for inactives: at the top dose activity change, negative = inhibition, actives largely listed as inhibitors; hit rate 6.5% among 18,000; AID 720532
# Active calls of the source: *; ? = inconclusive; nt = no result given; ! = not confirmed by another sample; [ ] = another dose, or the depositor's remark. The call rests on the fitted dose curve; tested in HEK293 cells. On the % scale 0 is the no-effect control and ±100 the full control effect; potency means the concentration at half of the fitted maximal effect.
SMILES,LASV entry inh,Marburg entry
COc1ccc(CCN2CCC(Nc3nc4ccccc4n3Cc3ccc(F)cc3)CC2)cc1,32µM*!,4µM*
COc1cc(C(CCN2CCOCC2)c2c(OC)cc(OC)c3ccc(=O)oc23)cc(OC)c1OC (centres undefined),-23%,-12%
CCN(CC)CCOC(=O)C(C)(c1ccccc1)c1ccccc1,?,28µM*
Nc1nnnn1-c1ccccc1,-1%,1%
CN1C[C@H](C(=O)N[C@]2(C)O[C@]3(O)[C@H]4CCCN4C(=O)[C@H](Cc4ccccc4)N3C2=O)C[C@H]2c3cccc4[nH]cc(c34)C[C@@H]21,2%[17.8 µM],?
Cc1noc(C)c1-c1nc(N2CCNCC2)c2ccccc2n1,5%,?
C[C@]12C[C@H](O)CC(CO)(CO)C1[C@H](O)C[C@@]13CC4[C@@H](CC12)[C@@]4(C)C3 (some centres undefined),-8%,-5%
CCCCCCCCCCCCCCCCn1cc[n+](Cc2ccccc2)c1C,11µM*,7.1µM*
CN[C@@H](C)Cc1ccccc1,-9%[107 µM],1%[107 µM]
CC(Oc1cc(-n2cnc3ccc(OCC4CCN(C)CC4)cc32)sc1C(N)=O)c1ccccc1Cl (centres undefined),nt,0.63µM*
O=C(NCC1Cc2cc(-c3cnc4ccccc4c3)cc(F)c2O1)c1cnsn1 (centres undefined),-9%,21%
C[C@@H]1O[C@@H](OC2CC(O)C3(CO)C4C(CCC3(O)C2)C2(O)CCC(C3=CC(=O)OC3)C2(C)C[C@H]4O)[C@H](O)[C@H](O)[C@H]1O (some centres undefined),0.18µM*,0.22µM*
O=c1c(O)c(-c2ccc(O)c(O)c2)oc2c(O)c(O)cc(O)c12,8%,?
Cc1ccc(C(=O)N(Cc2cc3cccc(C)c3nc2N(C)C)CC2CCCO2)cc1 (centres undefined),-5%,7%
CCNC(=O)[C@@H]1CCCN1C(=O)[C@H](CCCN=C(N)N)NC(=O)[C@H](CC(C)C)NC(=O)[C@@H](Cc1c[nH]c2ccccc12)NC(=O)[C@H](Cc1ccc(O)cc1)NC(=O)[C@H](CO)NC(=O)[C@H](Cc1c[nH]c2ccccc12)NC(=O)[C@H](Cc1cnc[nH]1)NC(=O)[C@@H]1CCC(=O)N1,3.2µM*,?
CC(C)NC(=O)[C@@H]1C[C@@H](Sc2ccccn2)CN1C1CCN(C)CC1,-3%,14%
CC(N)C(O)c1ccc(O)c(O)c1 (centres undefined),-8%,11µM*!
CCN1C[C@@]2(COC)CCC(OC)[C@]34C5C[C@]6(O)[C@@H](OC)C[C@](OC(C)=O)(C([C@H](OC)C23)[C@H]14)C5[C@H]6OC(=O)c1ccc(OC)cc1 (some centres undefined),0%,-27%
O=C(O)C1=C(CSc2nnnn2CS(=O)(=O)O)CS[C@@H]2[C@H](NC(=O)[C@H](O)c3ccccc3)C(=O)N12,-11%,7%
COCc1cc(O)c(O)c(O)c1-c1c(COC)cc(O)c(O)c1O,-14%,7.9µM*
COc1ccc(/C=C/C(=O)N2CCc3c(cnc(C)c3CNS(=O)(=O)c3cccs3)C2)cc1,-26%,3%
COc1cccc(-c2cc(=O)c3cc(NC(=O)c4ccccc4)ccc3[nH]2)c1,?,7.1µM*
CCC[C@H]1CN(Cc2ccccc2)C(=O)[C@H]1CC(=O)NC,14%,20%
CC[C@H](C)[C@H](NC(=O)CNC(=O)[C@H](C)NC(=O)[C@H](C)N)C(=O)NCC(=O)N[C@H](C(=O)N[C@@H](CC(C)C)C(=O)N[C@H](C(=O)N[C@H](C(=O)O)C(C)C)[C@@H](C)O)[C@@H](C)CC,-5%,-11%
CCCCCC(=O)N1C[C@H](n2cc(-c3ccc(F)cc3)nn2)[C@@H](O)C[C@H]1c1ccc(OC)cc1,-30%,?
SMILES,LASV entry inh,Marburg entry
COC(=O)C1=C(C)NC(C)=C(C(=O)O[C@H]2CCN(Cc3ccccc3)C2)[C@H]1c1cccc([N+](=O)[O-])c1,?,22µM*
O=C(NC1CC1)[C@@H]1C[C@H](Sc2nc3ccccc3[nH]2)CN1CC1CCCCC1,-16%,-10%
Nc1nc(Cl)c2ncn(C3OC(CO)C(O)C3O)c2n1 (centres undefined),5%,19%
CNCC(=O)N[C@@H](CCCN=C(N)N)C(=O)N[C@H](C(=O)N[C@@H](Cc1ccc(O)cc1)C(=O)N[C@H](C(=O)N[C@@H](Cc1cnc[nH]1)C(=O)N1CCC[C@H]1C(=O)N[C@@H](C)C(=O)O)C(C)C)C(C)C,-5%,16%
COc1cc(Nc2ncc(-c3ccccc3)o2)cc(OC)c1,110%,58%
CN(C)CCOc1ccccc1Cc1ccccc1 (tested in a mixture with another compound),-24%,?
CCC1CN2CCC1CC2[C@@H](Oc1cc2ccccc2c2ccccc12)c1ccnc2ccc(O)cc12 (some centres undefined),0%[8.59 µM],42%[8.59 µM]
C=C1Cc2c(Cl)cc3[nH]c4c5c3c2[C@@]2(O)[C@@H]1C[C@@H]2C(C)(C)O[C@H]5[C@@H]1CC[C@@]2(O)[C@@]35O[C@@H]3[C@@H](O)[C@@H](C(=O)O)O[C@H]5CC[C@]2(C)[C@@]41C,28µM*,?
COCCN1CCN(C(=O)c2cnn(-c3nccc(-c4ccccc4F)n3)c2-c2ccco2)CC1,29%,-1%
O=C(OCc1cn([C@H]2C[C@H](c3ccccc3)N(C(=O)C3CCCCC3)C[C@H]2O)nn1)c1ccccc1,8%,17%
CCN1C(=NCc2cc(OC)c(OC)c(OC)c2)NC(c2ccccc2)C(C(=O)OC)=C1C (centres undefined),-3%[8.59 µM],43%[8.59 µM]
CCCC(=O)O[C@]1(C(=O)COC(=O)CC)[C@@H](C)C[C@H]2[C@@H]3CCC4=CC(=O)C=C[C@]4(C)[C@@]3(F)[C@@H](O)C[C@@]21C,?,11µM*
CN(C)CCOC(c1ccc(Cl)cc1)c1ccccn1 (centres undefined),-6%,?
CC1CS(=O)(=O)CCN1/N=C/c1ccc([N+](=O)[O-])o1 (centres undefined),1%[17.8 µM],2%[17.8 µM]
CCC(C)c1cc([N+](=O)[O-])cc([N+](=O)[O-])c1OC(C)=O (centres undefined),-8%,-5%
O=C1c2c(O)ccc(O)c2C(=O)c2c(NCCNCCO)ccc(NCCNCCO)c21,0.32µM*,0.1µM*
CCC(O)c1ccccc1 (centres undefined),-8%,8%
Cc1ccc2c(=O)c3ccccc3n(CCCN)c2c1C,10µM*!,10µM*
Cc1c(C(=O)N(C)C2CCCCC2)sc2nc3ccc(N)cc3n12,?,22µM*
COP(=O)(OC)[C@@H](O)C(Cl)(Cl)Cl,4µM*,10%[17.8 µM]
COC(=O)/C=C/C(=O)N[C@@H]1CC[C@@]2(O)[C@H]3Cc4ccc(O)c5c4[C@@]2(CCN3CC2CC2)[C@H]1O5,28µM*,10µM*
CC(=O)Nc1ccc(S(=O)(=O)N2CCc3nc(COc4ccccc4)c4c(c3C2)CO[C@@H](C)C4)cc1,2%[8.59 µM],45%[8.59 µM]
CSc1nc(C(=O)N2CCOc3ccc(CN4CCN(Cc5ccccn5)CC4)cc3C2)cs1,-9%,-2%
